Test results taken from PubChem BioAssay.
Values joined by “and” are separate entries in the source; they are usually repeats but may differ in a detail not shown here. Equal entries are not always repeated. Results filed as inconclusive are left out. Active and inactive are the calls of the source.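 The calls were made as follows, unless noted: active = normalized viability below 100% at a tested concentration; inactive = the rest.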

Columns and labels:
[1] = viability loss in pontine glioma line – cell-based, SU-DIPG-XVII, MIPE5.0, CellTiter-Glo, qHTS, dose response (AID 1347060; cut-off not given, nearly all actives have AC50 up to about 26 µM;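 as to AC50: cells exposed to compound for 48 hours before viability readout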); conditions: CellTiter-Glo ATP luminescence
[2] = viability loss in pontine glioma line – cell-based, SU-DIPG-IV, MIPE4.0, CellTiter-Glo, qHTS, dose response (AID 1347063; cut-off not given, nearly all actives have AC50 up to about 30 µM;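 also: compound exposure lasted 48 hours before the viability readout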); conditions: CellTiter-Glo ATP luminescence
[3] = viability loss in pontine glioma line – cell-based, SU-DIPG-XIII, MIPE5.0, CellTiter-Glo, qHTS, dose response (AID 1347064; cut-off not given, nearly all actives have AC50 up to about 23 µM;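 as to AC50: cells exposed to compound for 48 hours before the viability read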); conditions: CellTiter-Glo ATP luminescence
[4] = viability loss in pontine glioma line – cell-based, SU-DIPG-XXV, MIPE5.0, CellTiter-Glo, qHTS, dose response (AID 1347065; cut-off not given, nearly all actives have AC50 up to about 26 µM;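 also: cells exposed to compound for 48 hours before ATP readout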); conditions: CellTiter-Glo ATP luminescence
[5] = growth inhibition of DIPG cells – cell-based, MIPE4.0 library, CellTiter-Glo luminescence, qHTS (AID 1347066; cut-off not given, nearly all actives have AC50 up to about 30 µM;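 also: cells exposed to compound for 48 hours before readout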); conditions: SU-DIPG-VI viability, CellTiter-Glo ATP luminescence
[6] = JHH-DIPG-1 glioma cell viability, MIPE5.0 library, CellTiter-Glo luminescence, qHTS (AID 1347067; cut-off not given, nearly all actives have AC50 up to about 26 µM;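 also: cells exposed to compound for 48 hours before readout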); conditions: JHH-DIPG-1 glioma viability, CellTiter-Glo ATP luminescence
[7] = growth inhibition of DIPG cells – cell-based, MIPE5.0 library, qHTS (AID 1347068; cut-off not given, nearly all actives have IC50 up to about 30 µM;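 as to IC50: cells exposed to compound for 48 hours before viability readout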); conditions: SU-DIPG-XXV viability
[8] = viability loss in pontine glioma line – cell-based, JHH-DIPG-1, MIPE4.0, CellTiter-Glo, qHTS, dose response (AID 1347062; cut-off not given, nearly all actives have AC50 up to about 27 µM); conditions: JHH-DIPG-1 viability, CellTiter-Glo ATP luminescence
[9] = viability loss with induced miR-34 in A549 – imaging, A549 dox-inducible miR-34, nuclei and caspase counts, primary screen (AID 1347080;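 active = compounds whose cell count with miR-34 switched on is under 0.7 times the count with it off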); conditions: A549 miR-34 inducible, Hoechst nuclei count, 48 h
[10] = MELAS cybrid and Rieske KO viability enhancers – cell-based, MELAS cybrids, Rieske KO mouse fibroblasts, CellTiter-Glo, primary screen (AID 1508586;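 active = mean z-score across replicates of 1.96 or higher in either the MELAS or the Rieske mutant cell line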;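 also: z relative to plate mean and SD of compound and empty wells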); conditions: low glucose
[11] = P. berghei load reduction in hepatocytes – cell-based, HepG2, luciferase luminescence, HepG2 viability, primary screen (AID 624349; in the data active = parasite load remaining mostly below about 12%, no sharp cut-off; inactive = mostly above about 10%;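 also: 100% = mean of DMSO negative control wells on the same plate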); conditions: P. berghei liver stage in HepG2, luciferase luminescence, concentration not given here; parasite load remaining: stronger effect = lower value; viability: measured here: HepG2 viability without parasites
[12] = drug combination growth inhibition, ovarian cancer – cell-based, oncology-focused library, rucaparib conditional, profiling panel (AID 1508598); conditions: patient-derived ovarian cancer cells, CellTiter-Glo viability, 144 h, stronger effect = lower value
[13] = compounds altering HSF1 focus formation in cells – imaging, Selleck Cancer Library (AID 1347162; in the data active = plate-normalised HSF1 focus index below about 0.46); conditions: human cells, HSF1 nuclear foci imaging, at 10 µM; SSMD: measured here: HSF1 foci SSMD mean; cell count: measured here: cell number; plate-normalised HSF1 focus index: stronger effect = lower value
[14] = stronger effect = lower value, cell number ratio, induced over uninduced
[15] = measured here: relative caspase fold change +Dox/-Dox
[16] = measured here: total cells with miR-34 induction, stronger effect = lower value
[17] = measured here: total cells without miR-34 induction
[18] = MELAS cybrid survival, CellTiter-Glo 48 h, stronger effect = higher value
[19] = Rieske KO mouse fibroblast survival, CellTiter-Glo 72 h

COc1cc(C(C)C)c(Oc2cnc(NC(CO)CO)nc2N)cc1I
active: AC50 [2] 14.8 µM
inactive: outcome [1] | outcome [3] | outcome [4] | outcome [5] | outcome [6] | outcome [7]

Clc1ccc(COC(Cn2ccnc2)c2ccc(Cl)cc2Cl)c(Cl)c1 (centres undefined)
active: AC50 [1] 26.3 µM | AC50 [4] 23.5 µM | AC50 [6] 20.9 µM
inactive: outcome [8]

CNC(=O)c1cccc(-c2ccc3c(N4CCOC[C@@H]4C)nc(N4CCOC[C@@H]4C)nc3n2)c1
active: AC50 [1] 1.32 µM | AC50 [2] 0.0209 µM | AC50 [3] 0.118 µM | AC50 [4] 0.372 µM

CC[C@@]1([C@@H]2O[C@@H]([C@H]3O[C@@](O)(CO)[C@H](C)C[C@@H]3C)C[C@@H]2C)CC[C@H]([C@]2(C)CC[C@]3(C[C@H](O)[C@@H](C)[C@@H]([C@@H](C)[C@@H](OC)[C@H](C)C(=O)O)O3)O2)O1
active: AC50 [1] 0.0574 µM | AC50 [2] 0.144 µM | AC50 [3] 0.456 µM | AC50 [4] 0.456 µM | AC50 [6] 0.288 µM

CCN(CC)CCCCNc1ncc2c(n1)N(C)C(=O)N(c1c(Cl)c(OC)cc(OC)c1Cl)C2
active: AC50 [1] 0.59 µM | AC50 [2] 18.7 µM | AC50 [3] 0.263 µM | AC50 [4] 0.372 µM | IC50 [7] 7.42 µM

NCc1c[nH]c(=S)n1[C@H]1CCc2c(F)cc(F)cc2C1
inactive: outcome [1] | outcome [3] | outcome [4] | outcome [6] | outcome [7]
active: AC50 [2] 9.35 µM

CC(C)c1cc(C(C)C)c(CC(=O)NS(=O)(=O)Oc2c(C(C)C)cccc2C(C)C)c(C(C)C)c1
active: AC50 [1] 10.5 µM | AC50 [2] 20.9 µM | AC50 [3] 13.2 µM | AC50 [4] 9.34 µM | AC50 [5] 10.5 µM | AC50 [6] 11.8 µM | IC50 [7] 8.33 µM
5000: cell count [9, 16]
0.65: fold change [9, 15]
0.969: z-score [10, 19]
inactive: fold change [9, 14] 0.956 | z-score [10, 18] -0.406
5220: cell count [9, 17]

Cc1cc(Nc2cc(CN3CCOCC3)c3nc(C)c(Cc4ccc(Cl)cc4F)n3n2)n[nH]1
-1.27: z-score [10, 19]
0.647: fold change [9, 15]
inactive: fold change [9, 14] 1.46 | z-score [10, 18] -0.366
active: AC50 [1] 1.32 µM | AC50 [2] 11.8 µM | AC50 [3] 10.5 µM | AC50 [4] 1.18 µM | AC50 [5] 23.5 µM | AC50 [6] 3.32 µM | IC50 [7] 8.33 µM
982: cell count [9, 17]
1440: cell count [9, 16]

N#Cc1c(NC(=O)c2cccc3ccccc23)sc2c1CCCC2
1290: cell count [9, 17]
1320: cell count [9, 16]
active: AC50 [1] 0.372 µM | AC50 [2] 0.418 µM | AC50 [3] 1.32 µM | AC50 [4] 0.833 µM | AC50 [6] 0.263 µM | IC50 [7] 0.235 µM | viability ([12]; at 0.000305 µM, OCI-P5x cells, with rucaparib 20 µM, 100% = cells with rucaparib alone) 96% | viability ([12]; at 0.00122 µM, OCI-P5x cells, with rucaparib 20 µM, 100% = cells with rucaparib alone) 95.3% | viability ([12]; at 0.00488 µM, OCI-P5x cells, without rucaparib) 97.3% | viability ([12]; at 0.0195 µM, OCI-P5x cells, with rucaparib 20 µM, 100% = cells with rucaparib alone) 98.6% | viability ([12]; at 0.0781 µM, OCI-P5x cells, with rucaparib 20 µM, 100% = cells with rucaparib alone) 97.5% | viability ([12]; at 1.25 µM, OCI-C5x cells, with rucaparib 10 µM, 100% = cells with rucaparib alone) 72.9% | viability ([12]; at 1.25 µM, OCI-P5x cells, with rucaparib 20 µM, 100% = cells with rucaparib alone) 65.1% | viability ([12]; at 1.25 µM, OCI-P5x cells, without rucaparib) 34.2% | viability ([12]; at 5 µM, OCI-C5x cells, with rucaparib 10 µM, 100% = cells with rucaparib alone) 49.6% | viability ([12]; at 5 µM, OCI-C5x cells, without rucaparib) 64.5% | viability ([12]; at 5 µM, OCI-P5x cells, with rucaparib 20 µM, 100% = cells with rucaparib alone) 58.3% | viability ([12]; at 5 µM, OCI-P5x cells, without rucaparib) 18.2%
0.237 and -1.54: z-score [10, 19]
inactive: parasite load remaining [11] 47.8% | outcome [5] | fold change [9, 14] 1.02 | z-score [10, 18] -0.44 and 1.09 | viability ([12]; at 0.000305 µM, OCI-C5x cells, with rucaparib 10 µM, 100% = cells with rucaparib alone) 117% | viability ([12]; at 0.000305 µM, OCI-C5x cells, without rucaparib) 105% | viability ([12]; at 0.000305 µM, OCI-P5x cells, without rucaparib) 102% | viability ([12]; at 0.00122 µM, OCI-C5x cells, with rucaparib 10 µM, 100% = cells with rucaparib alone) 129% | viability ([12]; at 0.00122 µM, OCI-C5x cells, without rucaparib) 120% | viability ([12]; at 0.00122 µM, OCI-P5x cells, without rucaparib) 109% | viability ([12]; at 0.00488 µM, OCI-C5x cells, with rucaparib 10 µM, 100% = cells with rucaparib alone) 113% | viability ([12]; at 0.00488 µM, OCI-C5x cells, without rucaparib) 109% | viability ([12]; at 0.00488 µM, OCI-P5x cells, with rucaparib 20 µM, 100% = cells with rucaparib alone) 102% | viability ([12]; at 0.0195 µM, OCI-C5x cells, with rucaparib 10 µM, 100% = cells with rucaparib alone) 108% | viability ([12]; at 0.0195 µM, OCI-C5x cells, without rucaparib) 116% | viability ([12]; at 0.0195 µM, OCI-P5x cells, without rucaparib) 103% | viability ([12]; at 0.0781 µM, OCI-C5x cells, with rucaparib 10 µM, 100% = cells with rucaparib alone) 118% | viability ([12]; at 0.0781 µM, OCI-C5x cells, without rucaparib) 109% | viability ([12]; at 0.0781 µM, OCI-P5x cells, without rucaparib) 102% | viability ([12]; at 0.313 µM, OCI-C5x cells, with rucaparib 10 µM, 100% = cells with rucaparib alone) 119% | viability ([12]; at 0.313 µM, OCI-C5x cells, without rucaparib) 110% | viability ([12]; at 0.313 µM, OCI-P5x cells, with rucaparib 20 µM, 100% = cells with rucaparib alone) 105% | viability ([12]; at 0.313 µM, OCI-P5x cells, without rucaparib) 100% | viability ([12]; at 1.25 µM, OCI-C5x cells, without rucaparib) 106%
98%: viability [11]
0.427: fold change [9, 15]

CC(N[C@H]1CCCC[C@@H]1NC(=O)c1ccc(Cl)cc1)c1cccc2ccccc12 (some centres undefined)
active: AC50 [1] 8.33 µM | AC50 [2] 0.148 µM | AC50 [3] 7.42 µM | AC50 [4] 8.33 µM | AC50 [6] 9.34 µM | IC50 [7] 16.6 µM

CCOc1cc2ncc(C#N)c(Nc3ccc(OCc4ccccn4)c(Cl)c3)c2cc1NC(=O)/C=C/CN(C)C
active: AC50 [1] 14.8 µM | AC50 [2] 0.148 µM | AC50 [3] 5.9 µM | AC50 [4] 0.934 µM | AC50 [6] 5.25 µM
-1.15: SSMD [13]
inactive: outcome [5] | plate-normalised HSF1 focus index [13] 0.928
7340: cell count [13]
